Bioassay records deposited in PubChem by several laboratories.
A selection: hits, their analogues and other compounds. The true share with any hit is near 6.6%.
NR3A LBD binder: modulators (binders) of human NR3A ligand-binding domain; NR3A LBD differential scanning fluorimetry, Tm shift; 0% = protein alone, 100% = glycine-bound protein; Tm shift relative to glycine control, % at 25 µM; hit rate 2.5% among 340,000; AID 1259313;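 active = melting temperature shift of at least 10% of the positive control shift, at one fixed dose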
Beta cell apopt: blocks beta cell apoptosis; INS-1E cytokine-induced death, ATP luminescence, 48 h; percent of positive-control rescue, neutral wells zero; protection from apoptosis, % (concentration not given with the values); hit rate 0.8% among 300,000;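 active = Every replicate reaches about 75%, or at least half do and their mean reaches it too, limit read from the data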;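 also: 0% = cytokine-treated negative control wells and 100% = positive control rescue; higher means more ATP so stronger rescue from cytokine killing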
Gli-Sufu antag: Gli-Sufu pathway antagonism; Sufu-KO-LIGHT fibroblasts, Gli luciferase reporter luminescence; inhibition, % at 5 µM; hit rate 0.74% among 340,000;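 active = inhibition above about 55%, limit read from the data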;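 also: 0% = DMSO-treated cells and 100% = wells with medium but no cells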
Mdm2-MdmX inh: inhibitors of human Mdm2/MdmX interaction; O15151+Q00987; SaOS-2 split-luciferase Mdm2/MdmX complementation, luminescence; inhibition, % at 8 µM; hit rate 3% among 330,000; AID 485346;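 active = inhibition of at least 50% at 8 µM in the primary screen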
CSC inhib: blocks cancer stem cells | cancer stem cell-like cells viability, luminescence | inhibition, % at 7.5 µM | AID 2717 | hit rate 1.1% among 300,000; in the data active = inhibition above about 75%; tested in HMLE shEcad cells
MPTP block: blocks calcium-induced mitochondrial swelling; isolated mouse mitochondria, Ca2+ swelling absorbance, 30 min; inhibition, % at 10 µM; hit rate 1.4% among 360,000;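 active = inhibition of 50% or more, scaled per plate between neutral and stimulator controls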;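 also: 0% = DMSO wells given calcium and 100% = 1 mM EGTA wells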
Mdm2 MdmX conf: confirmation of human Mdm2/MdmX interaction inhibitors; shares compounds with Mdm2-MdmX inh; Mdm2-MdmX binding, luminescent assay; inhibition, % at 8 µM; hit rate 55% among 10,000; AID 489028; in the data active = inhibition above about 40%
Full FLuc ctr: inhibits full-length luciferase, flagging false Mdm2/MdmX hits; shares compounds with Mdm2-MdmX inh; SaOS-2 full-length luciferase counterscreen, luminescence; inhibition, % at 8 µM; hit rate 77% among 6,200; AID 504607;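 active = mean inhibition at 8 µM reaching about 37%, which flags the compound as non-specific, limit read from the data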;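 also: p53-null SaOS-2 cells with luciferase driven by a doxycycline-inducible promoter; compound on cells about two nights before reading with doxycycline added after day one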
An asterisk follows results filed as active.

C=CCNC(=S)N/N=C/c1cn(-c2ccccc2)nc1-c1ccc(OC)cc1 was read as NR3A LBD binder 7, Beta cell apopt 4, Gli-Sufu antag 10, Mdm2-MdmX inh 51*, CSC inhib -8, MPTP block 2 and Mdm2 MdmX conf 16.
CC(C)(C)c1ccc(C(=O)NNC(=S)NC(=O)c2cccnc2)cc1 was read as NR3A LBD binder -5, Beta cell apopt 62, Gli-Sufu antag -6, Mdm2-MdmX inh 34, CSC inhib 25 and MPTP block 3.
O=C(CN1C(=O)S/C(=C\c2cccc(Cl)c2)C1=O)NC1C=CS(=O)(=O)C1 (centres undefined) was read as NR3A LBD binder 0, Beta cell apopt -16, Gli-Sufu antag 14, Mdm2-MdmX inh 57*, CSC inhib 2, MPTP block -1 and Mdm2 MdmX conf 33.
N#Cc1ccccc1NC(=O)COC(=O)c1c[nH]c2ccccc12 was read as NR3A LBD binder -2, Gli-Sufu antag -9, Mdm2-MdmX inh -7 and MPTP block -1.
Cc1ccc(S(=O)(=O)NCc2ccco2)cc1C(N)=O was read as NR3A LBD binder -1, Gli-Sufu antag 0, Mdm2-MdmX inh 29, CSC inhib -9 and MPTP block -2.
O=C(NNC(=O)C1CCN(S(=O)(=O)c2ccc(Cl)cc2)CC1)c1ccccc1O was read as NR3A LBD binder 5, Beta cell apopt 0, Gli-Sufu antag 6, Mdm2-MdmX inh 56*, CSC inhib 37, MPTP block -1, Mdm2 MdmX conf 59* and Full FLuc ctr 46*.
Screening Oc1ccc(NC(=S)N=Nc2c(O)[nH]c3ccc(Br)cc23)cc1 returned NR3A LBD binder 8, Gli-Sufu antag 5, Mdm2-MdmX inh 70*, MPTP block 1, Mdm2 MdmX conf 74* and Full FLuc ctr 42*.
`CCc1nc2c(cnn2-c2ccc(Cl)cc2)c(=O)n1-c1ccc2c(c1)OCCO2` gave NR3A LBD binder 3, Beta cell apopt 0, Gli-Sufu antag 19, Mdm2-MdmX inh 56*, CSC inhib 57, MPTP block 2 and Mdm2 MdmX conf 22.
Cc1ccc(S(=O)(=O)c2nc(S(C)(=O)=O)sc2N2CCOCC2)cc1 was read as NR3A LBD binder 0, Beta cell apopt -6, Gli-Sufu antag 7, Mdm2-MdmX inh 18, CSC inhib -9 and MPTP block -2.
Screening CN(C(=O)CN1CCN(c2cc(-c3ccc(-c4ccccc4)cc3)ncn2)CC1)c1ccccc1 returned MPTP block 0.
O=c1cc(-c2ccc(Cl)cc2)oc(=O)[nH]1 was read as NR3A LBD binder -1, Beta cell apopt -6, Gli-Sufu antag 9, Mdm2-MdmX inh 2, CSC inhib 0 and MPTP block 3.
Cc1cccc(C)c1NC(=O)C(=O)NCC1CCCN1S(=O)(=O)c1ccccc1 (centres undefined) was read as NR3A LBD binder 1, Beta cell apopt 0, Gli-Sufu antag 3, Mdm2-MdmX inh 2 and MPTP block 0.
For CCC(C)c1ccc(O)c(NC(=S)NC(=O)c2cccs2)c1 (centres undefined) the results were MPTP block 3.
Screening CCOc1ccc(NC(=O)C2CCCN2S(=O)(=O)c2ccc3c(c2)C(C)(C)C(=O)N3C)cc1 (centres undefined) returned NR3A LBD binder -2, Beta cell apopt 2, Gli-Sufu antag 6, Mdm2-MdmX inh 6, CSC inhib 2 and MPTP block -2.
CCOC(=O)Nc1ccc2c(c1)N(C(=O)CCN(CC)CC)c1ccccc1CC2 was read as NR3A LBD binder -3, Gli-Sufu antag 15, Mdm2-MdmX inh -5, CSC inhib 0 and MPTP block 1.
`O=C(Cn1cnc2c(nnn2-c2cccc(F)c2)c1=O)Nc1ccc2c(c1)OCCO2` gave NR3A LBD binder -8, Gli-Sufu antag -1, Mdm2-MdmX inh 52*, CSC inhib -12, MPTP block 0 and Mdm2 MdmX conf 21.
COc1ccc(-c2oc3ccc(N4CCOCC4)cc3c2C#CC2(O)CCCCC2)cc1 was read as NR3A LBD binder -9, Gli-Sufu antag 2, Mdm2-MdmX inh 73*, CSC inhib 14, MPTP block 1, Mdm2 MdmX conf 59* and Full FLuc ctr 54*.
Screening O=C(CC12CC3CC(CC(C3)C1)C2)NC(=S)NCc1ccco1 returned NR3A LBD binder 0, Beta cell apopt 12, Gli-Sufu antag 8, Mdm2-MdmX inh 64*, CSC inhib 45, MPTP block -1 and Mdm2 MdmX conf 28.
CCC(=O)Nc1nc(C)c(-c2csc(Nc3cccc(O)c3)n2)s1 was read as NR3A LBD binder 2, Beta cell apopt -5, Gli-Sufu antag -18, Mdm2-MdmX inh 73*, CSC inhib 77*, MPTP block 1 and Mdm2 MdmX conf 33.
For CCN(CC)C1CCN(Cc2c(C(=O)N3CCCCCCC3)nc3ccc(Cl)cn23)C1 (centres undefined) the results were NR3A LBD binder 2, Beta cell apopt -9, Gli-Sufu antag 9, Mdm2-MdmX inh 46, CSC inhib -13 and MPTP block 0.
Screening COc1nn(-c2ccccc2)c(=O)c(Cl)c1Cl returned NR3A LBD binder 0, Beta cell apopt -8, Gli-Sufu antag -4, Mdm2-MdmX inh 100*, CSC inhib 1, MPTP block -1, Mdm2 MdmX conf 62* and Full FLuc ctr 18.
CSc1nnc(-c2sc3cc(C(F)(F)F)cnc3c2-c2ccccc2)n1C was read as NR3A LBD binder -5, Beta cell apopt 11, Gli-Sufu antag 5, Mdm2-MdmX inh 67*, CSC inhib 52, MPTP block 0, Mdm2 MdmX conf 48* and Full FLuc ctr 50*.
Screening CC(C)(C)c1cc(C(c2cccnc2)N2CCN(CCO)CC2)cc(C(C)(C)C)c1O (centres undefined) returned NR3A LBD binder 4, Beta cell apopt 9, Gli-Sufu antag 0, Mdm2-MdmX inh 100*, CSC inhib 196*, MPTP block -2, Mdm2 MdmX conf 76* and Full FLuc ctr 58*.
O=C(NCc1ccccc1Cl)c1cccc2c1C(=O)c1ccc(-c3ccc(OC(F)(F)F)cc3)cc1S2(=O)=O was read as NR3A LBD binder -5, Beta cell apopt 16, Gli-Sufu antag -5, Mdm2-MdmX inh 68*, CSC inhib 65, MPTP block -6 and Mdm2 MdmX conf 6.
`C[C@@H]1O[C@@H](Oc2c(-c3ccc(O)c(O)c3)oc3cc(O)cc(O)c3c2=O)[C@H](O)[C@H](O)[C@H]1O` gave NR3A LBD binder -2, Beta cell apopt -4, Gli-Sufu antag -29, Mdm2-MdmX inh 7, CSC inhib 0 and MPTP block 0.
